Assay results from PubChem BioAssay (EPA / NIEHS).
Records with an inconclusive call do not appear. Activity calls are given as the source filed them. Rule for the calls, unless noted: active = hit-call score of the fitted dose curve at least 0.9, where 1 is the maximum; inconclusive = response in the unintended direction; inactive = score below 0.9.

Columns and labels:
[1] = ATG_NF_kB_CIS: Attagene CIS-FACTORIAL HepG2 Assay for human Nuclear Factor Kappa B (NF-kB) (AID 2282991; active = hit-call score of the fitted dose curve at least 0.9, where 1 is the maximum; inactive = score below 0.9); details: HepG2 Attagene cis-factorial NF-kB reporter mRNA; actives raise or lower the signal
Method in brief: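 After 24 h compound incubation, transfected HepG2 cells yield total RNA; reporter cDNA is PCR-amplified, end-labelled with 6-FAM, HpaI-digested and analysed on a genetic analyser. Endogenous factor activity, DMSO-referenced bidirectional fit.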

[2] = ATG_NRF2_ARE_CIS: Attagene CIS-FACTORIAL HepG2 Assay for human Nuclear Factor Erythroid 2 Related Factor 2 (NFR2) response to Antioxidant Response Elements (ARE) (AID 2282992; active = hit-call score of the fitted dose curve at least 0.9, where 1 is the maximum; inactive = score below 0.9;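 for AC50: reporter mRNA level measured by RT-PCR and capillary electrophoresis fluorescence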); details: HepG2 Attagene ARE/NRF2 reporter, transcription factor activity; actives raise or lower the signal
Method in brief: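 HepG2 cells transiently transfected with multiplexed cis-regulated reporter transcription units measure endogenous transcription factor activity. Reporter mRNA at 24 h is quantified by RT-PCR, fluorescent labelling and capillary electrophoresis, with bidirectional fitting relative to DMSO.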

[3] = target: Cellular tumor antigen p53 (Homo sapiens) (UniProt P04637); assay: ATG_p53_CIS: Attagene CIS-FACTORIAL HepG2 Assay for human p53 Transcription Factor (AID 2282994; active = hit-call score of the fitted dose curve at least 0.9, where 1 is the maximum; inactive = score below 0.9); details: HepG2 p53 cis-element reporter, Attagene mRNA; actives raise or lower the signal
Method in brief: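 HepG2 cells transiently transfected with multiplexed cis-regulated reporter transcription units read endogenous TF activity. After 24 h compound exposure, reporter mRNA was quantified by RT-PCR, fluorescent labelling, HpaI digestion and capillary electrophoresis; bidirectional fits versus DMSO baseline.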

[4] = target: human Peroxisome Proliferator-activated Receptor alpha (PPARa), PPARA (gene 5465) (UniProt Q07869); assay: ATG_PPARa_TRANS: Attagene TRANS-FACTORIAL HepG2 Assay for human Peroxisome Proliferator-activated Receptor alpha (PPARa) (AID 2283001)
Method in brief: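 Measures transcriptional activity of an exogenous chimeric PPARa-Gal4 protein in transiently transfected HepG2 cells after 24 h dosing. Reporter mRNA quantified via RT-PCR and capillary electrophoresis; DMSO served as negative control.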

[5] = target: human Peroxisome Proliferator-activated Receptor delta (PPARd), PPARD (gene 5467) (UniProt Q03181); assay: ATG_PPARd_TRANS: Attagene TRANS-FACTORIAL HepG2 Assay for human Peroxisome Proliferator-activated Receptor delta (PPARd) (AID 2283002)
Method in brief: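 Read-out: reporter mRNA induction, quantified by fluorescent RT-PCR products resolved by capillary electrophoresis. Human HepG2 liver cells carried transiently transfected Gal4-UAS reporter constructs with chimeric NR-Gal4 fusions. Cells were dosed for 24 h; DMSO served as baseline.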

[6] = target: human Retinoic Acid Receptor beta (RARb), RARB (gene 5915) (UniProt P10826); assay: ATG_RARb_TRANS: Attagene TRANS-FACTORIAL HepG2 Assay for human Retinoic Acid Receptor beta (AID 2283004)
Method in brief: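 Transient transfection of HepG2 with multiple reporter units → chemical dosing, 24 h → total RNA isolation → RT with oligo(dT) → reporter-specific PCR, 6-FAM primer extension, HpaI digest → capillary electrophoresis. Positive direction vs DMSO control.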

[7] = target: Peroxisome proliferator-activated receptor gamma (Homo sapiens) (UniProt P37231); assay: ATG_PPARg_TRANS: Attagene TRANS-FACTORIAL HepG2 Assay for human Peroxisome Proliferator-activated Receptor-gamma (PPARg) (AID 2283007)
Method in brief: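 Liver-derived HepG2 cells expressing an exogenous NR-Gal4 chimera alongside GAL4-UAS reporter genes; 24 h exposure. Fluorescence of reporter RT-PCR products, separated by capillary electrophoresis, gives mRNA induction relative to DMSO.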

[8] = target: human RAR-related Orphan Receptor beta (RORb), RORB (gene 6096) (UniProt Q92753); assay: ATG_RORb_TRANS: Attagene TRANS-FACTORIAL HepG2 Assay for human RAR-related Orphan Receptor beta (RORb) (AID 2283010)
Method in brief: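 In this TRANS-format test, human HepG2 cells express chimeric NR-Gal4 fusion proteins driving GAL4-UAS reporters. After 24 h dosing, reporter transcripts are measured by fluorescent RT-PCR/capillary electrophoresis, with DMSO as negative control.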

[9] = target: Retinoic acid receptor RXR-alpha (Homo sapiens) (UniProt P19793); assay: ATG_RXRa_TRANS: Attagene TRANS-FACTORIAL HepG2 Assay for human Retinoid X Receptor alpha (RXRa) (AID 2283012)
Method in brief: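 Cells (HepG2) carried transiently transfected GAL4-responsive reporter units. Following a 24 h chemical incubation, reporter mRNA induction was read via RT-PCR fragment analysis; DMSO served as negative control and baseline.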

[10] = target: Retinoic acid receptor alpha (Homo sapiens) (UniProt P10276); assay: ATG_RARa_TRANS: Attagene TRANS-FACTORIAL HepG2 Assay for human Retinoic Acid Receptor alpha (RARa) (AID 2283005)
Method in brief: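 HepG2 transiently transfected with multiplex GAL4-UAS reporter units including a human RARa–GAL4 chimera; 24 h compound exposure. Reporter mRNA quantified by RT-PCR, 6-FAM labeling and capillary electrophoresis; gain of signal versus DMSO.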

[11] = target: human Retinoic Acid Receptor gamma (RARg), RARG (gene 5916) (UniProt P13631); assay: ATG_RARg_TRANS: Attagene TRANS-FACTORIAL HepG2 Assay for human Retinoic Acid Receptor gamma (RARg) (AID 2283009)
Method in brief: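 HepG2, RARg-GAL4 TRANS system, 24 h exposure; reporter mRNA by RT-PCR + CE fluorescence; increase over DMSO.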

[12] = target: human RAR-related Orphan Receptor gamma (RORg), RORC (gene 6097) (UniProt P51449); assay: ATG_RORg_TRANS: Attagene TRANS-FACTORIAL HepG2 Assay for human RAR-related Orphan Receptor gamma (RORg) (AID 2283011)
Method in brief: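 First, HepG2 liver cells were transfected with GAL4-UAS-driven reporter constructs and the RORg-Gal4 fusion. Next, they were treated with chemical for 24 h. Finally, reporter mRNA was quantified by RT-PCR and capillary electrophoresis, with upward activity fitted against DMSO.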

[13] = target: Nuclear receptor subfamily 1 group I member 2 (Homo sapiens) (UniProt O75469); assay: ATG_PXR_TRANS: Attagene TRANS-FACTORIAL HepG2 Assay for human Pregnane X Receptor (PXR) (AID 2283008)
Method in brief: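 HepG2 cells transiently transfected with multiple reporter units, here a PXR-GAL4 chimera driving a GAL4-UAS reporter; 24 h compound exposure. Reporter mRNA measured by RT-PCR, FAM labelling and capillary electrophoresis; gain of signal fitted against DMSO baseline.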

[14] = ATG_Oct_MLP_CIS: Attagene CIS-FACTORIAL HepG2 Assay for human Octamer-Binding Transcription Factor (Oct) (AID 2282993; active = hit-call score of the fitted dose curve at least 0.9, where 1 is the maximum; inactive = score below 0.9); details: HepG2 Attagene cis-factorial Oct reporter, mRNA; actives raise or lower the signal
Method in brief: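 Transfected HepG2 cells, 24 h treatment. Reporter mRNA quantified by RT-PCR–capillary electrophoresis; bidirectional fitting against DMSO.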

[15] = BSK_3C_TissueFactor: BioMAP Diversity Plus: 3C Assay for Tissue Factor Biomarker Activity (AID 2282997; active = hit-call score of the fitted dose curve at least 0.9, where 1 is the maximum; inactive = score below 0.9); details: BioMAP 3C HUVEC, tissue factor biomarker readout; actives raise or lower the signal
Method in brief: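 ELISA read-out of Tissue Factor levels on human umbilical vein endothelium collected 24 h after chemical dosing. Gain or loss of signal was fitted relative to DMSO.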

[16] = BSK_3C_uPAR: BioMAP Diversity Plus: 3C Assay for Urokinase-type plasminogen activator receptor (uPAR) Biomarker Activity (AID 2282998; active = hit-call score of the fitted dose curve at least 0.9, where 1 is the maximum; inactive = score below 0.9); details: BioMAP 3C HUVEC, uPAR biomarker ELISA; actives raise or lower the signal
Method in brief: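 Readout: ELISA for surface uPAR. System: human umbilical vein endothelial primary cells, 24 h after chemical exposure. Analysis: bidirectional fit, DMSO baseline.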

[17] = BSK_3C_VCAM1: BioMAP Diversity Plus: 3C Assay for Vascular cell adhesion molecule 1 (VCAM1) Biomarker Activity (AID 2282999; active = hit-call score of the fitted dose curve at least 0.9, where 1 is the maximum; inactive = score below 0.9); details: BioMAP 3C HUVEC, VCAM1 ELISA, cytokine-stimulated; actives raise or lower the signal
Method in brief: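 Human umbilical vein endothelial cells (3C system), biomarker read by ELISA 24 h after dosing; bidirectional fit against DMSO baseline. Cytotoxicity tracked by SRB total-protein staining in parallel cultures at biomarker time.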

[18] = BSK_4H_Eotaxin3: BioMAP Diversity Plus: 4H Assay for Eotaxin 3 Biomarker Activity (AID 2283000; active = hit-call score of the fitted dose curve at least 0.9, where 1 is the maximum; inactive = score below 0.9;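 note: CCL26 protein level quantified by ELISA in parallel with SRB cytotoxicity check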); details: primary human endothelial cells (HUVEC); actives raise or lower the signal
Method in brief: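 Chemicals were added to human umbilical vein endothelium cultures, and Eotaxin-3 was quantified by ELISA at 24 h. Values were derived by bidirectional fitting with DMSO serving as negative control and activity baseline.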

[19] = BSK_3C_Proliferation: Cell Proliferation Assessment in the BioMAP Diversity Plus: 3C Assay (AID 2283006; active = hit-call score of the fitted dose curve at least 0.9, where 1 is the maximum; inactive = score below 0.9); details: primary human endothelial cells (HUVEC)
Method in brief: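 Proliferation of human vascular endothelial primary cells after 48 h dosing, quantified as SRB-stained protein at 560 nm relative to DMSO.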

Measured: AC50

Chain of Retinoic acid receptor alpha (Homo sapiens) (P10276 whole entry, looked up, the tested form may be a part): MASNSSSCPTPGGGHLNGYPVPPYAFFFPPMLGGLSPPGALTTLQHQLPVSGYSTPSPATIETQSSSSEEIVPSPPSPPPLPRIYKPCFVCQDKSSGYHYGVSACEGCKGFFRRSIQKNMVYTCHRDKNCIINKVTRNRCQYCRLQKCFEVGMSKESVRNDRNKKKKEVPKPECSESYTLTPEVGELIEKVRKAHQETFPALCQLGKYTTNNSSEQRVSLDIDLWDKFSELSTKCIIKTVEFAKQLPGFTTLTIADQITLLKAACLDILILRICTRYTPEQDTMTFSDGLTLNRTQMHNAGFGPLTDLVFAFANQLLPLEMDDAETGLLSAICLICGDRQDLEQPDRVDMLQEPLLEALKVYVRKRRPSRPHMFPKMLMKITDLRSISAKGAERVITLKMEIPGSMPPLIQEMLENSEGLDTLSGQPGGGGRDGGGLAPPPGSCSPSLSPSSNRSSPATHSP
Chain of Peroxisome proliferator-activated receptor gamma (Homo sapiens) (P37231 whole entry, looked up, the tested form may be a part): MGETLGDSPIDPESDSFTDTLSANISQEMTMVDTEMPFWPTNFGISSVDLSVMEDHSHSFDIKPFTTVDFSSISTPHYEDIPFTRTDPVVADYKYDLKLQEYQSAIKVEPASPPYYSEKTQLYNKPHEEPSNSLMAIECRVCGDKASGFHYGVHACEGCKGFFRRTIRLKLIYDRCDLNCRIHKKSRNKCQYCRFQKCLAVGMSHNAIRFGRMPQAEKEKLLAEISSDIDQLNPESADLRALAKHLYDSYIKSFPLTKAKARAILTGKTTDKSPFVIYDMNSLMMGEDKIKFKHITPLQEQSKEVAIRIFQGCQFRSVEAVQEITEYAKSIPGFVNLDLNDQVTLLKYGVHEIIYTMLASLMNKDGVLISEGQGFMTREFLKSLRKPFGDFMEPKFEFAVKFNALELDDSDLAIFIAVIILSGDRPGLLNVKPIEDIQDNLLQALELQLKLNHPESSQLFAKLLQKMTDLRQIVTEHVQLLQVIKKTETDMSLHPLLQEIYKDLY
Chain of human Peroxisome Proliferator-activated Receptor delta (PPARd), PPARD (gene 5467) (Q03181 whole entry, looked up, the tested form may be a part): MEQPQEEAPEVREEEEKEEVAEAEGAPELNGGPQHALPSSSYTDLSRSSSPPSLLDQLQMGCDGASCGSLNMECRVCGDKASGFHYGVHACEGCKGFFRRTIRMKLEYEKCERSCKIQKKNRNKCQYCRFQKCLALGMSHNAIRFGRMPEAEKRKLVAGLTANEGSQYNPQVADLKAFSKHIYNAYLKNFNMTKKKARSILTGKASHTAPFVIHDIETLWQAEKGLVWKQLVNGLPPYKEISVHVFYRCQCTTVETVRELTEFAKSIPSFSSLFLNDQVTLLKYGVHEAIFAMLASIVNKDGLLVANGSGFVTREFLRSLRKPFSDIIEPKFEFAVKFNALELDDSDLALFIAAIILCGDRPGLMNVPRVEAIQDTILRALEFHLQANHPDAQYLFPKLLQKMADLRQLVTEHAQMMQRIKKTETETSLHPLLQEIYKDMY
Chain of human Retinoic Acid Receptor beta (RARb), RARB (gene 5915) (P10826 whole entry, looked up): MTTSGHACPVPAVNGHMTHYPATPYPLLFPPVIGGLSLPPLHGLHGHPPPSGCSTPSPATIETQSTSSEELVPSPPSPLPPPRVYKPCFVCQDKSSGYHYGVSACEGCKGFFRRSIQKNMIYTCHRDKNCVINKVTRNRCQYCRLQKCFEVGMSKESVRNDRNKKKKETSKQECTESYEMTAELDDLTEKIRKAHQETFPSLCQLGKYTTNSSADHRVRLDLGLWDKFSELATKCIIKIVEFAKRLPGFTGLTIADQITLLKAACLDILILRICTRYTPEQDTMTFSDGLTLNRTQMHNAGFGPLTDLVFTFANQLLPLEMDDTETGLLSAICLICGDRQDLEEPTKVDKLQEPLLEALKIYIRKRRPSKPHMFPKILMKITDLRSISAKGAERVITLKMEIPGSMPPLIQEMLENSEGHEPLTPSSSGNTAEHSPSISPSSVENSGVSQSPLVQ
Chain of Cellular tumor antigen p53 (Homo sapiens) (P04637 whole entry, looked up): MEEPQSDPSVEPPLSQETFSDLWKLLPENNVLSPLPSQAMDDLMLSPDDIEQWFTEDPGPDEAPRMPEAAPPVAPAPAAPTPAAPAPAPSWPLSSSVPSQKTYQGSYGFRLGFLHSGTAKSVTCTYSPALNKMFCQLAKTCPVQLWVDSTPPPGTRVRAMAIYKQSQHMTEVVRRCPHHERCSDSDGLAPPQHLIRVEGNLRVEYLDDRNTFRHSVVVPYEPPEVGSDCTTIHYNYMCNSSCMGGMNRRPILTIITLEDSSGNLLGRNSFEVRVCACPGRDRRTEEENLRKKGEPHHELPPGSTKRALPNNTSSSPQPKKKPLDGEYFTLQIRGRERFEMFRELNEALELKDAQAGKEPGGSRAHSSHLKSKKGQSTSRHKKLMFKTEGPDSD
Chain of human RAR-related Orphan Receptor beta (RORb), RORB (gene 6096) (Q92753 whole entry, looked up, the tested form may be a part): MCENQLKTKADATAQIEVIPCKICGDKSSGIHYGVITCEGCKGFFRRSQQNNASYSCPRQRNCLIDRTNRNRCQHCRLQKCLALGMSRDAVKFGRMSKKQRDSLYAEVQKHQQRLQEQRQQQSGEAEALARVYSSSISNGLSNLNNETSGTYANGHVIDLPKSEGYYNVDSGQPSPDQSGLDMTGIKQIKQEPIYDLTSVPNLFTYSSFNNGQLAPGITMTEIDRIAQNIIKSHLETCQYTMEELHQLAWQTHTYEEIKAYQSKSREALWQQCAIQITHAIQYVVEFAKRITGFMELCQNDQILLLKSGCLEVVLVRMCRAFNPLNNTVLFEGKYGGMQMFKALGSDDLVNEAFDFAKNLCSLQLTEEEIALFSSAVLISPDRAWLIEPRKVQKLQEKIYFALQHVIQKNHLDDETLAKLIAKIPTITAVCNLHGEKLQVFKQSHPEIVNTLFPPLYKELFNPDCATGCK
Chain of human Retinoic Acid Receptor gamma (RARg), RARG (gene 5916) (P13631 whole entry, looked up, the tested form may be a part): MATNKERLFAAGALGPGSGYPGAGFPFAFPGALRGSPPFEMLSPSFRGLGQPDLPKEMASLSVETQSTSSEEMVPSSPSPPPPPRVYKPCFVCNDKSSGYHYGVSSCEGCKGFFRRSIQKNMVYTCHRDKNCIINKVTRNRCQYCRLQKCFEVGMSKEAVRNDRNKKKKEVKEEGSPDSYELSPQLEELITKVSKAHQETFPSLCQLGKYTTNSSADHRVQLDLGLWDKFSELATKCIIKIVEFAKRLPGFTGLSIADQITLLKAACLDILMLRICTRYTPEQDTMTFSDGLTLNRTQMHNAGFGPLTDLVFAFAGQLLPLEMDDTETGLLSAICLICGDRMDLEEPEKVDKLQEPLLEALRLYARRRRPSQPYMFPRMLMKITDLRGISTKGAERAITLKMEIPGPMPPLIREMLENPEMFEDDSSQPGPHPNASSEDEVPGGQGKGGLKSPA
Chain of Retinoic acid receptor RXR-alpha (Homo sapiens) (P19793 whole entry, looked up, the tested form may be a part): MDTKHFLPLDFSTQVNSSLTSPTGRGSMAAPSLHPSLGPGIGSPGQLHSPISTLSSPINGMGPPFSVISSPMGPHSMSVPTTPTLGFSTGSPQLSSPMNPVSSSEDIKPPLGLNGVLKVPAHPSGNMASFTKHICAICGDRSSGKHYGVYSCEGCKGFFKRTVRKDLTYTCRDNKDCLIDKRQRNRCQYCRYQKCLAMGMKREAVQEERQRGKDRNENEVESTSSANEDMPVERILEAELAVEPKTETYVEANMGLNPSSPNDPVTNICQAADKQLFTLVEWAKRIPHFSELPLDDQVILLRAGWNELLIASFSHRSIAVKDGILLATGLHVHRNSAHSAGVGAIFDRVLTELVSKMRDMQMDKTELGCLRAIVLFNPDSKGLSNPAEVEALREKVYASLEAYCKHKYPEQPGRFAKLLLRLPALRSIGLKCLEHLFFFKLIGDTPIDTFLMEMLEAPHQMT
Chain of human Peroxisome Proliferator-activated Receptor alpha (PPARa), PPARA (gene 5465) (Q07869 whole entry, looked up, the tested form may be a part): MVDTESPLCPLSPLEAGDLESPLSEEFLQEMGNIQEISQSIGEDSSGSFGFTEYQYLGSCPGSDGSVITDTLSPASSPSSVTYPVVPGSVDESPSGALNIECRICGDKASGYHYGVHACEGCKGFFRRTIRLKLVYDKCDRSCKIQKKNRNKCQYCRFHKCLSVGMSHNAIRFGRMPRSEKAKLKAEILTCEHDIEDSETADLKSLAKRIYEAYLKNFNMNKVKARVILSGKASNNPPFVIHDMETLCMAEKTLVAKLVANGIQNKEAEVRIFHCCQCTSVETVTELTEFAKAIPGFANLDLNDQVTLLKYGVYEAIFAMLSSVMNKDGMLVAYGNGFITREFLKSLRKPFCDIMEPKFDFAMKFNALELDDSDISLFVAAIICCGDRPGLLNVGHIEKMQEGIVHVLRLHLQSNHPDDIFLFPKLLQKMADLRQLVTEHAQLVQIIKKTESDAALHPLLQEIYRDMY
Chain of Nuclear receptor subfamily 1 group I member 2 (Homo sapiens) (O75469 whole entry, looked up, the tested form may be a part): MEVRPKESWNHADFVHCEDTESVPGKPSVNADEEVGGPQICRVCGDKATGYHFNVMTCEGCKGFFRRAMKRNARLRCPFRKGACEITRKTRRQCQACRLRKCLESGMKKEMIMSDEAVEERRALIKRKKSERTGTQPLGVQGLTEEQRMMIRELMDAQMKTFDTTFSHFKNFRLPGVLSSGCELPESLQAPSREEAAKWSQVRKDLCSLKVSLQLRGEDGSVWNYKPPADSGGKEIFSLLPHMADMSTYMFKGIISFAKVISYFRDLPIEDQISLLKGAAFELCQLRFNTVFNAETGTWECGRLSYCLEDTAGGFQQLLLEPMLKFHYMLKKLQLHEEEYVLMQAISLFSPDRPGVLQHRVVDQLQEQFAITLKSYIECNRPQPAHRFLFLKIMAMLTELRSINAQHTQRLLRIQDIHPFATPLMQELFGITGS

Cc1ccc2ccc3ccc(C)cc3c2c1
active: [2] 61.3 µM
inactive: [1] | [3] | [4] | [5] | [6] | [7] | [8] | [9]

FC(F)(F)C1(F)C(F)(F)C(F)(F)C(F)(F)C1(F)F
not listed: [13] | [14] | [15] | [16] | [17] | [18] | [19]
inactive: all other assays above

c1ccc(CNc2ncnc3c2ncn3C2CCCCO2)cc1 (stereo unspecified)
active: [2] 19.8 µM | [7] 70.6 µM | [13] 6.85 µM
inactive: [1] | [3] | [5] | [6] | [10] | [11] | [9]

OCC(CO)(CBr)CBr
inactive: [1] | [2] | [14] | [15] | [16] | [17] | [18] | [19] | [9]

Clc1ccc(Nc2nnc(Cc3ccncc3)c3ccccc23)cc1
active: [2] 18.7 µM | [7] 26.9 µM | [13] 3.3 µM
not listed: [4] | [6] | [8] | [10] | [12] | [14]
inactive: all other assays above

CC(C)[C@@H]1CC[C@@H](C)C[C@H]1O
inactive: [1] | [2] | [4] | [5] | [6] | [7] | [8] | [9]

O=S(=O)(O)c1ccccc1
inactive: [1] | [2] | [14] | [4] | [7] | [11] | [8] | [9]

CCN(CCC#N)c1ccccc1
inactive: [1] | [2] | [14] | [6] | [10] | [7] | [11] | [8] | [9]

FCOC(C(F)(F)F)C(F)(F)F
inactive: [1] | [2] | [14] | [4] | [5] | [11] | [8] | [9]
